According to PubChem BioAssay AID1240 (Sanford-Burnham Center for Chemical Genomics, 2008):
Out of some 50,000 compounds screened, about 800 (1.6%) showed an effect of 50% or more. The list comes from a sample in which strong results are over-represented; it also holds similar structures and randomly drawn compounds.

What follows are compounds tested against Bcl-2-like protein 10 (Homo sapiens) (UniProt Q9HD36) (assay: Phenotype converters, Bcl-B/TR3 peptide binding displacement, primary biochemical FP (AID 1240;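 note: 0% = Bcl-B with tracer peptide and DMSO and 100% = tracer peptide lacking Bcl-B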)). Settings: GST-Bcl-B / FITC-TR3 peptide fluorescence polarization; stronger effect = higher value; compound at 3.75 mg/L.
Chain of Bcl-2-like protein 10 (Homo sapiens) (Q9HD36 whole entry, looked up): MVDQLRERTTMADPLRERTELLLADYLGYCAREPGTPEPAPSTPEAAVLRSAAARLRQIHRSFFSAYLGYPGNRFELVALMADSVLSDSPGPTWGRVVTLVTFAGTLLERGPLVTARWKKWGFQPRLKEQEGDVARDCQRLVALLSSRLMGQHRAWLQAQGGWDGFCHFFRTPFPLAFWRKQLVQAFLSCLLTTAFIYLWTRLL

Row | Structure (SMILES) | displacement [%]
1 | O=c1c2c(nc3cc(-c4ccco4)[nH]n13)CCS2 | 78.9
2 | COc1ccccc1/C=C1\SC(=S)N(c2c(C)n(C)n(-c3ccccc3)c2=O)C1=O | 1.2
3 | COc1ccc(NS(=O)(=O)c2cc(C)ccc2C)cc1 | 2
4 | O=C1/C(=C\Nc2ccccc2O)CCc2ccccc21 | 3.8
5 | CCc1cc(C)cc(OCCn2cc(C=C3C(=O)NC(=S)NC3=O)c3ccccc32)c1 | 14.7
6 | CCOC(=O)C1=C(C)NC(C)=C(C(=O)OCC)C1c1cccs1 | -5.1
7 | O=C(O/C(=C/c1nccn1Cc1ccc(Cl)cc1)c1ccccc1)c1ccccc1 | -1.2
8 | COc1ccccc1C(=O)Nc1nnc(C(C)(C)C)s1 | -11.4
9 | COc1cc(/C=C(\C#N)c2nc(-c3ccc(-c4ccccc4)cc3)cs2)ccc1O | 112
10 | O=C1/C(=C/c2ccc3c(c2)OCO3)SC(=S)N1c1ccc(F)cc1 | 11.8
11 | O=c1c2ccccc2nc(/C=C/c2ccccc2[N+](=O)[O-])n1-c1cccc2ccccc12 | -7
12 | CNc1cc([N+](=O)[O-])ccc1N/C=C\C(=O)c1ccc2c(c1)OCO2 | 97.2
13 | COc1ccc(CC(=O)N=Nc2c(O)n(CN3CCN(C)CC3)c3ccccc23)cc1 | -3
14 | Cc1noc2c1/C(=N\O)CC(c1ccccc1)C2 (stereo not given) | 2.6
15 | CCOc1ccc(/C=C2\SC(=O)N(c3ccccc3)C2=O)cc1 | -1.9
16 | O=C(NCc1ccc2c(c1)OCO2)c1ccc(F)cc1 | 11.2
17 | Cc1occc1C(=O)N/N=C/c1ccccc1 | 4.2
18 | C=CCOc1ccc(Cl)cc1/C=C1/SC(=S)NC1=O | -2.6
19 | CC(=O)n1cc(/C=C2\N=C(c3cccs3)OC2=O)c(-c2ccccc2)n1 | -0.1
20 | COc1ccc(CN=Cc2c(O)n(-c3ccc(OC)cc3)c(=O)[nH]c2=O)cc1 | -3.4
21 | CCSc1nnc2c(n1)OC(c1ccc(C(=O)O)cc1)Nc1ccccc1-2 (stereo not given) | 9.9
22 | COc1cc(OC)cc(C(=O)O/N=C(\c2ccncc2)c2ccc([N+](=O)[O-])cc2)c1 | 10.5
23 | Cc1csc(/C(C#N)=C/c2sccc2C)n1 | -12
24 | CCC1=NN2C(=N)/C(=C/c3ccc(-c4cccc([N+](=O)[O-])c4)o3)C(=O)N=C2S1 | 124
25 | CCOC(=O)C1=C(O)/C(=C/c2ccc(Cl)cc2)SC1=Nc1cccc2ccccc12 | -11.7

Row | Structure (SMILES) | displacement [%]
26 | CC(C)(C)C(=O)Nc1cccc(C(=O)NCc2ccc(CNC(=O)c3cccc(NC(=O)C(C)(C)C)c3)cc2)c1 | 9.9
27 | COc1ccccc1OCC(=O)Nc1ccc2c(c1)OCCO2 | 2.2
28 | Cc1cc(/C=C2\C(=O)NC(=S)N(c3ccc(Br)cc3)C2=O)c(C)n1C | -2.4
29 | Cc1ccc(-c2csc(/C(C#N)=C/c3ccsc3)n2)cc1 | -5.9
30 | Cc1cc(C)cc(N2C(=O)NC(=O)/C(=C\c3cc(Br)ccc3OCC(=O)O)C2=O)c1 | -7.4
31 | COC(=O)C1=C(C)N=c2s/c(=C/c3ccc(F)cc3)c(=O)n2C1c1ccc(OC)cc1 (stereo not given) | 5.7
32 | O=c1c2ccccc2nc(/C=C/c2cccc([N+](=O)[O-])c2)n1Cc1ccccc1 | 12.9
33 | CC(C)CN1C(=O)c2ccc(C(=O)Nc3c[nH]c(=O)[nH]c3=O)cc2C1=O | 7.8
34 | CCOc1ccc(/C=N\NC(=O)c2ccc(Br)cc2)c(O)c1 | 6.9
35 | O=C1c2ccccc2-n2c1cc(C=Nc1ccc(Cl)cc1)c2O | 112
36 | CCOC(=O)C1=C(O)CSC1=Nc1ccc(C)cc1 | -15.6
37 | COc1cccc(OCCOc2c(Cl)cc(/C=c3\sc4nc5ccccc5n4c3=O)cc2OC)c1 | 92.6
38 | N#C/C(=C\c1ccc(Cl)cc1)c1nn(CCO)c(N)c1C#N | 11.2
39 | O=c1oc2c3c4c(cc2cc1CCO)CCCN4CCC3 | 75.8
40 | COc1ccc(C(=O)c2c(N)c(C#N)c(C)n2-c2ccccc2)cc1 | 9.3
41 | CCOC(=O)c1cc(-c2ccc(C=C3C(=O)N(C)C(=O)N(C)C3=O)o2)ccc1Cl | 111
42 | Cc1no[n+]([O-])c1COc1ccccc1/C=C1\N=C(c2ccccc2)OC1=O | -3.2
43 | CCOc1ccc2nc(NC(=O)c3ccccc3C(=O)O)sc2c1 | -7
44 | Cc1ccc(OCCn2cc(C=C3C(=O)NC(=O)NC3=O)c3ccccc32)cc1C | 79.3
45 | CCc1nc2ccccc2n1CC(O)COC1CCCCC1 (stereo not given) | -10.7
46 | CCOC(=O)/C=C/C(=O)Nc1sc(C)c(C)c1C(N)=O | -2
47 | CC(C)(C)NC(=O)c1ccccc1N(Cc1ccccc1)S(=O)(=O)c1ccccc1 | -1.7
48 | Cc1ccc(C2OC3(C(=O)c4ccccc4C3=O)C(c3cccc(Cl)c3)C23C(=O)c2ccccc2C3=O)cc1 (stereo not given) | 2
49 | COc1ccc(/C=C2\SC(=O)NC2=S)cc1 | 67.8
50 | O=C(Nc1ccc2nc(SCCOc3ccccc3)sc2c1)c1ccccc1Cl | -3.4

Row | Structure (SMILES) | displacement [%]
51 | Cc1cccc(N2C(=O)S/C(=C/c3cccc([N+](=O)[O-])c3)C2=O)c1 | 14.3
52 | COc1ccccc1OCCOc1ccc(/C=C2/SC(=S)N(C)C2=O)cc1 | 3.9
53 | O=C1C(=Cc2ccc(Sc3ccccc3)o2)C(=O)c2ccccc21 | 163
54 | CC(=O)n1cc(Nc2ccccc2C(=O)O)c2ccccc21 | -3
55 | c1ccc2nc3c(cc(N4CCOCC4)c4ccccc43)nc2c1 | 147
56 | CCOc1cc(/C=C2/SC(=S)NC2=O)ccc1OC | 119
57 | COc1ccc(C(=O)N2CCN(Cc3ccccc3F)CC2)cc1OC | 56
58 | CC(C)(C)c1ccc(OCCn2cc(/C=C3/SC(=S)NC3=O)c3ccccc32)cc1 | 15.2
59 | CCCC(=O)Nc1ccc(-c2nc3cc(C)c(C)cc3o2)cc1 | 14.7
60 | COc1ccccc1NC(=O)c1ccc(Br)o1 | 1
61 | COc1cc(-c2csc(N)n2)ccc1O | 15.6
62 | O=C1/C(=C/c2ccco2)SC(=S)N1c1ccc(F)cc1 | 7.9
63 | COc1ccc(/C=C2\C(=O)NN(c3ccc(Cl)c(Cl)c3)C2=O)cc1OC | -13.2
64 | O=C1CCNc2c(Cl)cc(Cl)cc21 | 88.6
65 | Cc1[nH]c2ccc(Br)cc2c1CC(=O)N/N=C/c1ccc(Cl)c(Cl)c1 | 5.1
66 | O=C(CC(c1ccccc1)c1ccccc1)Nc1ccccc1Br | -11.6
67 | CC1(C)c2ccccc2N(CCO)C12C=Cc1cc(Br)ccc1O2 (stereo not given) | 7.8
68 | COc1cc(/C=C2\SC(=S)N(NC(=O)c3ccccc3Br)C2=O)ccc1O | -21.3
69 | C#CCn1cc(/C=C2\C(=O)NC(=O)N(c3ccc(Br)c(C)c3)C2=O)c2ccccc21 | 6.2
70 | N#C/C(=C\c1ccc(-c2cccc(Cl)c2)o1)c1ccc(Cl)cc1 | -3.8
71 | CCC(=O)Nc1cccc2c1C(=O)c1ccccc1C2=O | 11.2
72 | O=C(Nc1ccccc1C(=O)N=Nc1c(O)[nH]c2ccc([N+](=O)[O-])cc12)c1ccccc1 | -1.3
73 | CN1CCO/C1=C(C#N)\C=C1\Nc2ccccc2C1=O | -77.4
74 | CCOc1ccc(NC(=O)c2c(N)sc(-c3ccccc3)c2C)cc1 | -0.3
75 | CCOC(=O)CN1C(c2ccccc2OC)Nc2ccc(Br)cc2C1c1ccccc1 (stereo not given) | 15.6
